Measurements reported in the supplement of paper PMC4466140.

Columns and labels:
Assay in all cases: SPOT peptide array binding signal intensity (averaged, normalized) (arbitrary units (background-subtracted, floor 0; scale differs between SH3 domains)); higher = stronger binding of the SH3 domain to the peptide
CaNbp2 = target: CaNbp2
In short: (§1)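 GST-SH3 fusions from four yeast species, purified on glutathione Sepharose, were incubated at 10 μg/ml overnight at 4°C on membranes of synthetic 15-mer peptides in which cysteines were replaced with serines. Binding signal is the normalized, background-subtracted spot intensity averaged over replicates, in domain-specific arbitrary units.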

CaRvs167 = target: CaRvs167
In short: as §1

CaRvs167-3 = target: CaRvs167-3
In short: as §1

CaSho1 = target: CaSho1
In short: as §1

CaSla1-D1-D2 = target: CaSla1-D1-D2
In short: as §1

CaSla1-D3 = target: CaSla1-D3
In short: as §1

ScAbp1 = target: ScAbp1
In short: as §1

ScBbc1 = target: ScBbc1
In short: as §1

ScBem1-D1 = target: ScBem1-D1
In short: as §1

ScBzz1-D1 = target: ScBzz1-D1
In short: as §1

ScBzz1-D2 = target: ScBzz1-D2
In short: as §1

ScCyk3 = target: ScCyk3
In short: as §1

ScFus1 = target: ScFus1
In short: as §1

ScHof1 = target: ScHof1
In short: as §1

ScHse1 = target: ScHse1
In short: as §1

ScLsb1 = target: ScLsb1
In short: as §1

ScLsb2 = target: ScLsb2
In short: as §1

ScLsb3 = target: ScLsb3
In short: as §1

ScLsb4 = target: ScLsb4
In short: as §1

ScMyo3 = target: ScMyo3
In short: as §1

ScMyo5 = target: ScMyo5
In short: as §1

ScNbp2 = target: ScNbp2
In short: as §1

ScPex13 = target: ScPex13
In short: as §1

ScRvs167 = target: ScRvs167
In short: as §1

ScSho1 = target: ScSho1
In short: as §1

ScSla1-D1-D2 = target: ScSla1-D1-D2
In short: as §1

ScSla1-D3 = target: ScSla1-D3
In short: as §1

SpAbp1-D1 = target: SpAbp1-D1
In short: as §1

SpBbc1 = target: SpBbc1
In short: as §1

SpBzz1-D1 = target: SpBzz1-D1
In short: as §1

SpBzz1-D2 = target: SpBzz1-D2
In short: as §1

SpCyk3 = target: SpCyk3
In short: as §1

SpHof1 = target: SpHof1
In short: as §1

SpHof1-2 = target: SpHof1-2
In short: as §1

SpHof1-3 = target: SpHof1-3
In short: as §1

SpHse1 = target: SpHse1
In short: as §1

SpLsb1 = target: SpLsb1
In short: as §1

SpLsb4 = target: SpLsb4
In short: as §1

SpMyo1 = target: SpMyo1
In short: as §1

SpNbp2 = target: SpNbp2
In short: as §1

SpPex13 = target: SpPex13
In short: as §1

SpRvs167 = target: SpRvs167
In short: as §1

SpSla1-D1-D2 = target: SpSla1-D1-D2
In short: as §1

SpSla1-D3 = target: SpSla1-D3
In short: as §1

AgAbp1 = target: AgAbp1
In short: as §1

AgBbc1 = target: AgBbc1
In short: as §1

AgBem1-D1 = target: AgBem1-D1
In short: as §1

AgBzz1-D1 = target: AgBzz1-D1
In short: as §1

AgBzz1-D2 = target: AgBzz1-D2
In short: as §1

AgCyk3 = target: AgCyk3
In short: as §1

AgFus1 = target: AgFus1
In short: as §1

AgHof1 = target: AgHof1
In short: as §1

AgHse1 = target: AgHse1
In short: as §1

AgLsb1 = target: AgLsb1
In short: as §1

AgLsb4 = target: AgLsb4
In short: as §1

AgMyo5 = target: AgMyo5
In short: as §1

AgNbp2 = target: AgNbp2
In short: as §1

AgRvs167 = target: AgRvs167
In short: as §1

AgSho1 = target: AgSho1
In short: as §1

AgSla1-D1-D2 = target: AgSla1-D1-D2
In short: as §1

AgSla1-D3 = target: AgSla1-D3
In short: as §1

CaAbp1-D1 = target: CaAbp1-D1
In short: as §1

CaAbp1-D2 = target: CaAbp1-D2
In short: as §1

CaBbc1 = target: CaBbc1
In short: as §1

CaBem1-D1 = target: CaBem1-D1
In short: as §1

CaBzz1-D1 = target: CaBzz1-D1
In short: as §1

CaBzz1-D2 = target: CaBzz1-D2
In short: as §1

CaCyk3 = target: CaCyk3
In short: as §1

CaFus1 = target: CaFus1
In short: as §1

CaHof1 = target: CaHof1
In short: as §1

CaHse1 = target: CaHse1
In short: as §1

CaLsb1 = target: CaLsb1
In short: as §1

CaLsb4 = target: CaLsb4
In short: as §1

CaMyo5 = target: CaMyo5
In short: as §1

B1: unnamed (peptide)
chain: SRSKPLPLTPNSKYN
- SPOT peptide array binding signal intensity (CaNbp2): 19.5
- SPOT peptide array binding signal intensity (CaRvs167): 6.17
- SPOT peptide array binding signal intensity (CaRvs167-3): 2.75
- SPOT peptide array binding signal intensity (CaSho1): 3190
- SPOT peptide array binding signal intensity (CaSla1-D1-D2): 1430
- SPOT peptide array binding signal intensity (CaSla1-D3): 1.5
- SPOT peptide array binding signal intensity (ScAbp1): 332
- SPOT peptide array binding signal intensity (ScBbc1): 2.5
- SPOT peptide array binding signal intensity (ScBem1-D1): 8
- SPOT peptide array binding signal intensity (ScBzz1-D1): 98.5
- SPOT peptide array binding signal intensity (ScBzz1-D2): 89
- SPOT peptide array binding signal intensity (ScCyk3): 5
- SPOT peptide array binding signal intensity (ScFus1): 8
- SPOT peptide array binding signal intensity (ScHof1): ≤ 0
- SPOT peptide array binding signal intensity (ScHse1): 30
- SPOT peptide array binding signal intensity (ScLsb1): ≤ 0
- SPOT peptide array binding signal intensity (ScLsb2): 1
- SPOT peptide array binding signal intensity (ScLsb3): ≤ 0
- SPOT peptide array binding signal intensity (ScLsb4): 12
- SPOT peptide array binding signal intensity (ScMyo3): ≤ 0
- SPOT peptide array binding signal intensity (ScMyo5): 2
- SPOT peptide array binding signal intensity (ScNbp2): 20
- SPOT peptide array binding signal intensity (ScPex13): 39
- SPOT peptide array binding signal intensity (ScRvs167): 2.33
- SPOT peptide array binding signal intensity (ScSho1): 3960
- SPOT peptide array binding signal intensity (ScSla1-D1-D2): 156
- SPOT peptide array binding signal intensity (ScSla1-D3): 28.2
- SPOT peptide array binding signal intensity (SpAbp1-D1): 872
- SPOT peptide array binding signal intensity (SpBbc1): 6.5
- SPOT peptide array binding signal intensity (SpBzz1-D1): 578
- SPOT peptide array binding signal intensity (SpBzz1-D2): 1.25
- SPOT peptide array binding signal intensity (SpCyk3): 5
- SPOT peptide array binding signal intensity (SpHof1): 1490
- SPOT peptide array binding signal intensity (SpHof1-2): 1710
- SPOT peptide array binding signal intensity (SpHof1-3): 1310
- SPOT peptide array binding signal intensity (SpHse1): 37.5
- SPOT peptide array binding signal intensity (SpLsb1): 1
- SPOT peptide array binding signal intensity (SpLsb4): 17
- SPOT peptide array binding signal intensity (SpMyo1): 10.5
- SPOT peptide array binding signal intensity (SpNbp2): 11
- SPOT peptide array binding signal intensity (SpPex13): 5
- SPOT peptide array binding signal intensity (SpRvs167): 12.3
- SPOT peptide array binding signal intensity (SpSla1-D1-D2): 844
- SPOT peptide array binding signal intensity (SpSla1-D3): 0.5

B2: unnamed (peptide)
chain: IRMPSNPALPKKLLN
- SPOT peptide array binding signal intensity (AgAbp1): 194
- SPOT peptide array binding signal intensity (AgBbc1): 40
- SPOT peptide array binding signal intensity (AgBem1-D1): 431
- SPOT peptide array binding signal intensity (AgBzz1-D1): 10
- SPOT peptide array binding signal intensity (AgBzz1-D2): 10
- SPOT peptide array binding signal intensity (AgCyk3): 1
- SPOT peptide array binding signal intensity (AgFus1): 806
- SPOT peptide array binding signal intensity (AgHof1): 59.5
- SPOT peptide array binding signal intensity (AgHse1): 367
- SPOT peptide array binding signal intensity (AgLsb1): 2.5
- SPOT peptide array binding signal intensity (AgLsb4): 21.5
- SPOT peptide array binding signal intensity (AgMyo5): 1.75
- SPOT peptide array binding signal intensity (AgNbp2): 308
- SPOT peptide array binding signal intensity (AgRvs167): 2.33
- SPOT peptide array binding signal intensity (AgSho1): 852
- SPOT peptide array binding signal intensity (AgSla1-D1-D2): 16
- SPOT peptide array binding signal intensity (AgSla1-D3): 7.5
- SPOT peptide array binding signal intensity (CaAbp1-D1): 616
- SPOT peptide array binding signal intensity (CaAbp1-D2): 1080
- SPOT peptide array binding signal intensity (CaBbc1): 126
- SPOT peptide array binding signal intensity (CaBem1-D1): 444
- SPOT peptide array binding signal intensity (CaBzz1-D1): 314
- SPOT peptide array binding signal intensity (CaBzz1-D2): 247
- SPOT peptide array binding signal intensity (CaCyk3): 15
- SPOT peptide array binding signal intensity (CaFus1): 1400
- SPOT peptide array binding signal intensity (CaHof1): ≤ 0
- SPOT peptide array binding signal intensity (CaHse1): 504
- SPOT peptide array binding signal intensity (CaLsb1): 15.5
- SPOT peptide array binding signal intensity (CaLsb4): 692
- SPOT peptide array binding signal intensity (CaMyo5): 97.5
- SPOT peptide array binding signal intensity (CaNbp2): 1060
- SPOT peptide array binding signal intensity (CaRvs167): 65.7
- SPOT peptide array binding signal intensity (CaRvs167-3): 3.5
- SPOT peptide array binding signal intensity (CaSho1): 2070
- SPOT peptide array binding signal intensity (CaSla1-D1-D2): 476
- SPOT peptide array binding signal intensity (CaSla1-D3): 424
- SPOT peptide array binding signal intensity (ScAbp1): 104
- SPOT peptide array binding signal intensity (ScBbc1): 9.5
- SPOT peptide array binding signal intensity (ScBem1-D1): 2
- SPOT peptide array binding signal intensity (ScBzz1-D1): 17
- SPOT peptide array binding signal intensity (ScBzz1-D2): 29
- SPOT peptide array binding signal intensity (ScCyk3): 6
- SPOT peptide array binding signal intensity (ScFus1): 805
- SPOT peptide array binding signal intensity (ScHof1): 5.5
- SPOT peptide array binding signal intensity (ScHse1): 89.5
- SPOT peptide array binding signal intensity (ScLsb1): 102
- SPOT peptide array binding signal intensity (ScLsb2): ≤ 0
- SPOT peptide array binding signal intensity (ScLsb3): 769
- SPOT peptide array binding signal intensity (ScLsb4): 296
- SPOT peptide array binding signal intensity (ScMyo3): 35.2
- SPOT peptide array binding signal intensity (ScMyo5): 2
- SPOT peptide array binding signal intensity (ScNbp2): 509
- SPOT peptide array binding signal intensity (ScPex13): 195
- SPOT peptide array binding signal intensity (ScRvs167): 32.5
- SPOT peptide array binding signal intensity (ScSho1): 1060
- SPOT peptide array binding signal intensity (ScSla1-D1-D2): 544
- SPOT peptide array binding signal intensity (ScSla1-D3): 277
- SPOT peptide array binding signal intensity (SpAbp1-D1): 268
- SPOT peptide array binding signal intensity (SpBbc1): 5
- SPOT peptide array binding signal intensity (SpBzz1-D1): 700
- SPOT peptide array binding signal intensity (SpBzz1-D2): 41
- SPOT peptide array binding signal intensity (SpCyk3): 4
- SPOT peptide array binding signal intensity (SpHof1): 53.2
- SPOT peptide array binding signal intensity (SpHof1-2): 30
- SPOT peptide array binding signal intensity (SpHof1-3): 22.8
- SPOT peptide array binding signal intensity (SpHse1): 294
- SPOT peptide array binding signal intensity (SpLsb1): 16.8
- SPOT peptide array binding signal intensity (SpLsb4): 1170
- SPOT peptide array binding signal intensity (SpMyo1): 67.5
- SPOT peptide array binding signal intensity (SpNbp2): 241
- SPOT peptide array binding signal intensity (SpPex13): 136
- SPOT peptide array binding signal intensity (SpRvs167): 107
- SPOT peptide array binding signal intensity (SpSla1-D1-D2): 17.5
- SPOT peptide array binding signal intensity (SpSla1-D3): 477
